Pf growth 48h: Primary qHTS for delayed death inhibitors of the malarial parasite plastid, 48 hour incubation. P. falciparum luciferase growth in erythrocytes, 48 h. Potency, µM (doses to about 28.7 µM), for the others: top-dose activity change, negative = inhibition, actives largely listed as inhibitors. 310,000 compounds, 5.9% hits; further: potency means the concentration at half of the fitted maximal effect; on the % scale 0 is the no-effect control and ±100 the full control effect
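Parasite viability was followed by luminescence of a genomically integrated firefly luciferase. Cultures held 0.1% parasitemia at 2% hematocrit (final), incubated under 5% CO2 at 37 C.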
SARS PLP yeast: qHTS of Yeast-based Assay for SARS-CoV PLP. S. cerevisiae expressing SARS-CoV PLpro, growth rescue. Potency, µM (highest dose often 32.9 µM), for the others: top-dose activity, positive = growth rescue, hits mostly activators. 330,000 compounds, 0.19% hits. AID 485353, 2010; calls by dose curve; further: potency means the concentration at half of the fitted maximal effect; 0% is about no effect; nearly all actives have a fitted effect of over 55% in size
HCMV inh: qHTS Assay for inhibitors of the human cytomegalovirus (HCMV) | AID 1259415, 2018 | 410,000 compounds, 4.5% hits | activity change, negative = inhibition, % at 57.5 µM | HFF cells, HCMV-luciferase reporter, 72 h; active compounds read low; in the data active means activity change below about -60%; inconclusive means no clear call, values can overlap the other calls; inactive means above about -39%; further: on the % scale 0 is the no-effect control and ±100 the full control effect
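HFF cells seeded 16 h at 37C, treated with compounds, infected with luciferase-reporter HCMV at MOI 1 PFU/cell; luciferase read at 72 h post infection, normalized to buffer-only and Salinomycin controls.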
HCV inh: qHTS Assay for Inhibitors of Hepatitis C Virus (HCV) | Potency, µM (series often up to 41.8 µM), inactives show at the top dose activity change, negative = inhibition, hits mostly inhibitors | Huh7.5.1 HCVcc-Cre infection, luciferase reporter, 44 h | AID 651820, 2012 | 340,000 compounds, 3.4% hits; further: potency means the concentration at half of the fitted maximal effect; on the % scale 0 is the no-effect control and ±100 the full control effect
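Reporter virus HCVcc-Cre (~0.5 moi) infects cells exposed to compound; seeding density 1,000 cells/well with 4 h settling beforehand. Luminescence, 15 sec read, taken 44 h post-infection following a 15 min RT substrate incubation.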
Pf growth 96h: Primary qHTS for delayed death inhibitors of the malarial parasite plastid, 96 hour incubation. P. falciparum luciferase reporter growth, 96 h. 320,000 compounds, 6.9% hits. Potency, µM (doses to about 28.7 µM), without a hit: at the highest dose activity change, negative = inhibition, hits mostly inhibitors; further: potency means the concentration at half of the fitted maximal effect; on the % scale 0 is the no-effect control and ±100 the full control effect
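Two-generation exposure (96 h) targets delayed-death phenotype. Reporter parasites carrying integrated firefly luciferase, in red cells at 2% hematocrit and 0.05% parasitemia final, kept at 37 C, 5% CO2; luminescence loss indicates inhibition.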
Sm TGR block: qHTS Assay for the Inhibitors of Schistosoma Mansoni Peroxiredoxins; Schistosoma mansoni thioredoxin glutathione reductase (TGR), Q962Y6; 360,000 compounds, 3% hits; Potency, µM (doses to about 114 µM), for inactives: top-dose activity change, negative = inhibition, usual class: inhibitors; purified TGR, DTNB reduction, TNB absorbance 405 nm; further: potency means the concentration at half of the fitted maximal effect; on the % scale 0 is the no-effect control and ±100 the full control effect; nearly all actives have a fitted effect of over 60% in size
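First, TGR (20 nM dispensed) and NADPH were mixed with compound. Second, a 15 min room-temperature incubation followed. Third, further NADPH and then DTNB were added to start the reaction. Finally, TNB absorbance was monitored kinetically.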
Active calls of the source: *; ? = inconclusive; . = not tested or not shown. A selection: hits, their analogues and other compounds. The true share with any hit is near 15%. Unless noted, the call rests on the fitted dose curve; in most records, active means well fitted curve in the direction sought with a large enough effect; inconclusive means small, poorly fitted or top-dose-only effect, or another doubt; inactive means no such curve, though single readings can be large; an effect the other way counts as inactive or inconclusive.

SMILES	Pf growth 48h	SARS PLP yeast	HCMV inh	HCV inh	Pf growth 96h	Sm TGR block
CCOC(=O)c1cnn2c1[nH]c(=O)c1ccccc12	31.2%	-1.9%	-30.1	10.3%	9.28µM*	-31.1%
CC(=O)c1c(C)[nH]c(C(=O)Nc2ccc(Cl)c(S(=O)(=O)N3CCOCC3)c2)c1C	4.15µM*	?	93.8	?	4.15µM*	-11.1%
CCN(CC)CCN(C(=O)c1ccc2c(c1)CCCC2)c1nc2ccc(F)cc2s1	?	1.6%	0.0	?	?	-11.0%
c1ccc(N2CC3COc4ccccc4C3=N2)cc1 (centres undefined)	.	.	69.9	-29.8%	.	.
Cc1ccccc1CN(C)c1ccc(S(=O)(=O)N2CCN(C)CC2)cn1	-10.8%	5.3%	0.0	15.0%	20.4%	-2.3%
Cc1cc(N2CC(C)OC(C)C2)n2cc(-c3ccccc3)nc2n1 (centres undefined)	?	-2.6%	-98.5*	-18.4%	?	-3.5%
COc1ccc(S(=O)(=O)N2CCCCC2)cc1NC(=O)c1cccc(S(=O)(=O)N2CC(C)OC(C)C2)c1 (centres undefined)	.	.	8.0	-13.3%	.	.
CC1CCCC(C)N1S(=O)(=O)c1ccc(NC(=O)CCn2cnc3ccccc3c2=O)cc1 (centres undefined)	13.1µM*	-12.7%	-6.5	22.6%	.	-2.1%
C=CCN1C(=O)c2ccc(C(=O)N(CC)CC(=O)Nc3c(F)cccc3F)cc2C1=O	?	-1.5%	7.3	10.0%	-0.2%	0.1%
Cc1nc2cccnc2n1C1CCN(S(=O)(=O)c2ccc(C(C)C)cc2)CC1	.	.	-25.8	.	.	0.0%
O=C1CN2CCC1C/C2=C\c1ccnc2c(Cl)cccc12 (centres undefined)	17.1%	-1.0%	?	?	-4.7%	-2.7%
N=c1n(CC(=O)c2ccc(Br)cc2)c2ccccc2n1Cc1ccccc1	?	-11.5%	-60.5*	?	?	-5.2%
Clc1nc2ccccc2cc1/C=N/Nc1nc2ccccc2[nH]1	0.522µM*	-10.7%	160.6	-8.9%	?	2.2%
CCOc1ccccc1/C=C(/NC(=O)c1ccccc1)C(=O)N1CCCCC1	?	-0.9%	.	-15.7%	98.0%	8.1%
CCCCn1c(N)c(N(CC(C)C)C(=O)c2cc3ccccc3cc2OC)c(=O)[nH]c1=O	.	.	0.5	-6.2%	.	.
COc1cc(/C=N\NC(=O)CC#N)ccc1OC/C=C/c1ccccc1	-21.1%	3.2%	-2.8	?	-14.5%	3.2%
Cc1nc(CC(=O)c2c(C)cc(O)cc2O)cs1	11.3%	-0.9%	-70.6*	-5.6%	1.2%	-14.3%
Cc1cc(NC(=O)CCC(=O)N(c2ccc(F)cc2)C(C(=O)NC2CCCC2)c2ccccc2)no1 (centres undefined)	?	-0.8%	-18.8	4.1%	?	31.4%
O=C(c1ccccc1)N1CCN(C(=O)c2nn3c(C(F)(F)F)cc(-c4ccco4)nc3c2Cl)CC1	?	-2.6%	-8.7	?	0.0%	-13.7%
COc1ccc(C2=NN(C(=O)CCC(=O)O)C(c3ccccc3F)C2)cc1 (centres undefined)	-21.3%	6.3%	5.5	-13.1%	2.33µM*	?
CCC(C)NC(=O)c1ccc(CSCc2ccc(Cl)cc2)o1 (centres undefined)	?	-5.5%	-13.2	-18.9%	12.1%	0.0%
COc1cc(C(=O)Nc2ccc(S(=O)(=O)N3CCCCC3C)cc2)cc(OC)c1OC (centres undefined)	8.28µM*	-0.1%	?	12.6µM*	?	-6.9%
C[C@@H]1CC=C[C@H]2[C@H]1C(=O)N(Cc1ccccc1)[C@H]2c1ccc2ccccc2c1Br	10.4µM*	-3.5%	?	?	?	?
CC1CN(S(=O)(=O)c2cccc(C(=O)Nc3ccccc3N3CCCCC3)c2)CC(C)O1 (centres undefined)	11.7µM*	-3.2%	?	?	?	-10.6%
Cc1ccc(N2C(=O)CC(Sc3cccs3)C2=O)cc1 (centres undefined)	4.3%	-6.4%	-12.4	10.6%	-4.9%	7.08µM*

Assay outcomes: PubChem, National Center for Advancing Translational Sciences (NCATS)
